According to PubChem BioAssay (NCI):
About 79,000 compounds went through this panel and 15% of them were active in at least one assay; those are over-represented in the sample as a whole. Values without a mark were called inactive. No stated cut-off is given here; in the data, active means growth inhibition above about 70%; inactive means the rest.

Assay: NCI Yeast Anticancer Drug Screen. Data for the sgs1 mgt1 strain (AID 161);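 further: 0% = growth of cultures given vehicle only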
Settings: S. cerevisiae sgs1 mgt1 strain, at 50.0 µM, hits give high values
Experimental: Growth inhibition of yeast strains with defined genetic alterations is measured as a screen for potential anti-cancer activity. Selected strains with alterations in DNA damage repair or cell cycle control were exposed to compounds and growth inhibition was measured relative to vehicle treated controls. The strain used in this assay is sgs1 mgt1

| Structure (SMILES) | growth inhibition [%] |
| --- | --- |
| COS(=O)(=O)c1ccc(Br)cc1 | -17.3 |
| CN(C)c1nc2c([nH]1)c(=O)n(C)c(=O)n2C | 2.2 |
| CCCOC(=O)C(O)c1ccccc1 (stereo not given) | -5.5 |
| S=c1nn[nH]c2ccccc12 | 8.6 |
| CC1(O)CCCCC1O (stereo not given) | -8.3 |
| CCc1ccc(/C(C#N)=C/C=C/c2ccccc2)cc1 | 20.6 |
| COc1ncnc2c1cnn2C | 13.3 |
| COc1cccc(COC(=O)Nc2ccccc2)c1OC | 29.7 |
| COC1=CC(=O)c2nc(Cl)ccc2C1=O | 35.2 |
| O=C1Cc2ccccc2C(=O)O1 | 1.95 |
| Cc1ccc(C(=O)c2ccccc2)c(C)c1 | 0.6 |
| O=C(NCCNC(=O)c1ccc(Cl)cc1Cl)c1ccc(Cl)cc1Cl | -4 |
| CCOC(=O)CSc1c([N+](=O)[O-])ncn1C | 8.75 |
| Nc1nc(OCc2ccccc2)c2[nH]cnc2n1 | -48.1 |
| COC(=O)c1cccc(Br)c1 | -4.75 |
| CCC(C)(C)C1CCC(O)CC1 (stereo not given) | 12.7 |
| CCCCC(O)c1ccccc1 (stereo not given) | -24.7 |
| CCOc1ccc(I)cc1 | -17.5 |
| O=S(=O)(O)c1cc(O)c2c(N=Cc3ccccc3O)c(S(=O)(=O)O)ccc2c1 | 6.55 |
| NCCC(=O)c1ccc(Cl)cc1 | 6.8 |

| Structure (SMILES) | growth inhibition [%] |
| --- | --- |
| CC(=O)OCC(=O)[C@@]1(O)CC[C@H]2[C@@H]3CC[C@@H]4C[C@H](O)CC[C@]4(C)[C@H]3C(=O)C[C@@]21C | 25.4 |
| Cc1cc(N)ccc1-c1ccc(N)cc1C | 4.45 |
| Cc1cc(=O)[nH]c(NN=C2CCCC2)n1 | -35.4 |
| OCCN1CCOCC1 | 1.4 |
| CCCCCCCCCCCCCCCCC1CC(=O)OC1=O (stereo not given) | 5.9 |
| COC(=O)c1ccc(NC(=O)CCl)cc1 | 50 |
| CCCCCCCO | -28.8 |
| COC(=O)c1cccnc1 | -0.35 |
| COC(=O)CCCCC1=CCC2C(=O)C=C(O)C2C1 (stereo not given) | -11.2 |
| NC(N)=Nc1cc2ccccc2c2ccccc12 | -7.5 |
| O=c1cc(-c2ccccc2)[nH]c(=S)[nH]1 | 8.65 |
| C=CCOC(=O)C(=O)OCC=C | -25.9 |
| CSc1[nH]c(=O)ncc1F | 3.2 |
| C=C[Si](OC(C)=O)(OC(C)=O)OC(C)=O | 0.85 |
| c1ccc(Cc2ccccc2)cc1 | -21.8 |
| Cc1cc(C)c(N)c(S(=O)(=O)O)c1 | -24.1 |
| COc1cc(C(=O)NC(=S)Nc2ccc3ccccc3c2)cc(OC)c1OC | 6.25 |
| CCN1C(=O)/C(=C/C=C/N(C)c2ccccc2)SC1=S | 3.25 |
| O=C(O)/C=C/c1ccc2c(c1)CCC2 | 48.4 |
| O=C(O)c1cc([N+](=O)[O-])ccc1Cl | 7.15 |
